# Screens as filed in PubChem BioAssay.
# A selection: hits, their analogues and other compounds. The true share with any hit is near 19%.
# TGFb inhibitor – inhibitors of TGF-b signaling; HepG2 CAGA-GFP TGF-b/SMAD3 reporter, GFP fluorescence, 18 h; TGF-beta stimulated, 500 pg/mL final; Potency, µM (highest dose often 46.1 µM), for the others: at the top dose activity, negative = inhibition, hits mostly inhibitors; hit rate 1.2% among 410,000; further: potency means the concentration at half of the fitted maximal effect; on the % scale 0 is the no-effect control and ±100 the full control effect; nearly all actives have a fitted effect of over 65% in size
#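 Cell-based qHTS in HEPG2 carrying a CAGA-GFP Smad reporter; compounds added before 500 pg/mL final TGF-beta, 18 h incubation at 37 degrees C, GFP fluorescence quantified per cell by imaging cytometry.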
# DT40 TDP1 no CPT – qHTS for Inhibitors of human tyrosyl-DNA phosphodiesterase 1 (TDP1): qHTS in cells in absence of CPT; Potency, µM (doses to about 46.2 µM), for inactives: top-dose activity change, negative = growth inhibition, most hits filed as inhibitors; DT40 Tdp1-/- hTDP1 cells, no CPT, ATP luminescence, 48 h; hit rate 15% among 420,000; further: potency means the concentration at half of the fitted maximal effect; on the % scale 0 is the no-effect control and ±100 the full control effect; nearly all actives have a fitted effect of over 55% in size
#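 Chicken DT40 Tdp1-/- cells complemented with human TDP1, screened without camptothecin (DMSO vehicle only), 400 cells/well. Compounds pin-transferred, cells incubated at 37 °C for at least 48 hr. Growth read as ATP-dependent luminescence (CellTiter-Glo, 30 min at RT).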
# S-ASM inh – human S-ASM enzyme inhibition; P17405; placental ASM, HMU-PC fluorogenic substrate, 60 min; Potency, µM (titrated, usually from 57.5 µM), for the others: top-dose activity change, negative = inhibition, usual class: inhibitors; hit rate 0.006% among 340,000; AID 504937; further: potency means the concentration at half of the fitted maximal effect
# Target sequence (P17405 47-631 limits assumed): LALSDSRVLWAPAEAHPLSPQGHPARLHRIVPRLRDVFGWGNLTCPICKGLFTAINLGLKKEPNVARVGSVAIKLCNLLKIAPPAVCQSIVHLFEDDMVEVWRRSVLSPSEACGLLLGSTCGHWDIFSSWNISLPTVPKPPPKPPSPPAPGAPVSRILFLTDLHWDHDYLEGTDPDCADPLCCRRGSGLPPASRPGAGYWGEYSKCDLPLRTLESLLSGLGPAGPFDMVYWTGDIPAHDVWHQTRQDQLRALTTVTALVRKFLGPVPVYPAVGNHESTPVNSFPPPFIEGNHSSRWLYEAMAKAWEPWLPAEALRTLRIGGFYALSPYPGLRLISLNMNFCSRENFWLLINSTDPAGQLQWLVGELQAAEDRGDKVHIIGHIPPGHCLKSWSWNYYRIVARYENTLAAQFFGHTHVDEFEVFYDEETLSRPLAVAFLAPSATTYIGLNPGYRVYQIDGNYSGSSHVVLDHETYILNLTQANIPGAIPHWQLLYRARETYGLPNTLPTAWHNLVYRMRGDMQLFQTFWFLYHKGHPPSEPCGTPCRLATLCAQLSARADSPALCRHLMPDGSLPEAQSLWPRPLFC
#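 Steps: dispense placental human ASM, pin compound, wait 10 min at room temperature, add HMU-PC0 substrate at 9 uM final, incubate 60 min at 37 °C, add stop solution raising pH to 10, read fluorescence.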
# HepG2 tox – counter-screen for TGF-b inhibitors: cytotoxicity in HepG2 cells; HepG2 CAGA-GFP viability, ATP luminescence, 18 h; Potency, µM (top dose mostly 46.1 µM), inactives show at the top dose activity change, negative = cytotoxicity, usual class: cytotoxic; hit rate 0.76% among 410,000; AID 588856; further: potency means the concentration at half of the fitted maximal effect
#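 HepG2 CAGA-GFP cells (1000/well, DMEM with 1% FBS) received compound, then TGF-beta at 500 pg/mL final, and were incubated 18 hours at 37 degrees C. Viability was read by CellTiter-Glo luminescence. Media-only wells were set as complete cell-killing and DMSO as no toxicity.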
# TDP1 cell CPT – growth inhibition of DT40 Tdp1-/-;hTDP1 cells with camptothecin (screen for TDP1 inhibitors); chicken DT40 Tdp1-/-;hTDP1 cells + 20 nM CPT, ATP luminescence, 48 h; Potency, µM (top dose mostly 46.2 µM), without a hit: at the top dose activity change, negative = growth inhibition, actives largely listed as inhibitors; hit rate 12% among 420,000; further: potency means the concentration at half of the fitted maximal effect; on the % scale 0 is the no-effect control and ±100 the full control effect; nearly all actives have a fitted effect of over 55% in size
#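 Cell growth measured by CellTiter-Glo luminescence after a minimum 48 h, 37 C compound exposure with 20 nM CPT in Tdp1-knockout DT40 cells stably expressing hTDP1, seeded 400/well; qHTS titration format.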
# IL-1B inflam inh – blocks inflammasome-driven IL-1 beta release; THP-1 LPS/ATP IL-1B secretion, AlphaLISA, 16 h; stronger effect = lower value; activity change, % at 57.5 µM; hit rate 4.7% among 360,000; in the data active means activity change below about -50%; inconclusive means mostly about -30% to -49%; further: on the % scale 0 is the no-effect control and ±100 the full control effect
#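 Secreted IL-1B measured by AlphaLISA bead assay after 16 h compound exposure of THP-1 cells; compounds (final up to 57.5 uM) added 1 h before LPS (250 ng/mL) and ATP (1.25 mM) stimulation; lower signal means less secretion.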
# * = called active by the depositor; ? = inconclusive; . = not tested or not shown; ! = not active in a repeat; [ ] = dose if it differs, or a comment. Unless noted, the call rests on the fitted dose curve; in most records, active means well fitted curve in the direction sought with a large enough effect; inconclusive means small, poorly fitted or top-dose-only effect, or another doubt; inactive means no such curve, though single readings can be large; an effect the other way counts as inactive or inconclusive.
SMILES,TGFb inhibitor,DT40 TDP1 no CPT,S-ASM inh,HepG2 tox,TDP1 cell CPT,IL-1B inflam inh
CC(C)c1nc(C(=O)N2CCOc3ccc(CN4CCN(c5ccccn5)CC4)cc3C2)cs1,.,14.6µM*,.,.,-17.6%[9.04 µM],.
COc1ccc(OC)c2[nH]c(=O)c(CCNS(=O)(=O)c3ccc(Cl)cc3)cc12,-2.3%,-23.4%,3.4%,-0.2%,-1.0%,-17.6
COc1cc2c(NC3CCN(C)CC3)nc(N3CCCN(C)CC3)nc2cc1OCC1CCCCN1 (stereo not drawn),11.2µM*,?,.,-11.3%,11.2µM*,.
O=S(=O)(NCCCCCNS(=O)(=O)c1c(F)cccc1F)c1ccc2c(c1)OCCO2,-5.0%,.,-0.3%,1.2%,.,.
COc1ccc2o/c(=N\O)c(C(=O)Nc3ccccc3OC)cc2c1,2.3%,5.8µM*,-0.3%,1.4%,3.66µM*,-13.5
COc1ccc(C)cc1N(C(=O)c1snc(C(N)=O)c1N)C(C(=O)NC1CCCCC1)c1ccc(C)o1 (stereo not drawn),?,18.4µM*,491.8%,6.2%,18.4µM*,-54.7*
CC1(C)CC(=O)C(C2C3=C(CC(C)(C)CC3=O)Oc3ccc4ccccc4c32)C(=O)C1 (stereo not drawn),-3.7%,?,-1.0%,-5.9%,7.0%,-71.6*
CCOC(=O)C1CCN(C(=O)c2ccccc2NC(=O)c2nsc3ccccc23)CC1,-21.7%,?,.,-53.5%,?,.
CC(C)(C)C(=O)N1CCN(c2ccc([N+](=O)[O-])cc2Cl)CC1,-17.6%,?,-4.8%,-21.8%,?,-9.0
CCOc1ccc2c(c1)c(=O)c(C(=O)c1ccccc1)cn2Cc1ccccc1,-21.2%,14.6µM*,.,-26.7%,20.6µM*,.
Cc1ccc(CN2CCC[C@]3(N[C@H](c4ccccc4)[C@@H]4C(=O)N(Cc5ccccc5)C(=O)[C@@H]43)C2=O)cc1,-7.5%,16.4µM*,.,-41.5%,25.9µM*,-16.5
O=C(CN1CCN(CC(=O)c2ccccc2)CC1)c1ccccc1,-22.7%,-30.3%,-4.4%,-18.3%,?,45.4
Cc1cc2ccccn2c1C(=O)Nc1cccc(Cl)c1,-12.9%,?,28.5%,-1.3%,-6.7%,0.0
O=C(COc1ccccc1Cl)N1CCN(C(=O)c2ccco2)CC1,16.3%,-8.5%,0.7%,-0.7%,12.8%,-1.6
Cc1[nH]n(-c2ccccc2)c(=O)c1C(c1ccc(C(=O)O)cc1)c1c(C)[nH]n(-c2ccccc2)c1=O,2.7%,?,-6.4%,-26.3%,?,-0.5
NC(=O)C1(NC(=O)[C@@H]2CC3(CC(c4cccc(NC(=O)[C@@H]5CCC(=O)N5)c4)=NO3)CN2C(=O)c2cnccn2)CC1 (stereo partly drawn),-5.6%,11.2%,8.2%,-4.7%,-20.4%,15.9
COc1cc(NC(=O)c2csc(N)n2)cc(C(=O)Nc2cccc(C(F)(F)F)c2)c1,?,2.91µM*,-10.3%,-45.6%,4.61µM*,56.7
CCOc1ccccc1Nc1nnc(SCC(=O)Nc2ccc3[nH]c(=O)[nH]c3c2)s1,0.0%,-13.3%,-7.6%,-38.2%,0.4%,-11.8
COc1ccc(NC(=O)c2nnn(Cc3nc(-c4cc(OC)c(OC)c(OC)c4)oc3C)c2C)cc1,23.1%,8.2%,.,0.9%,11.5%,.
Cc1cccc(N(Cc2ccccc2)C(=O)CCl)c1,?,?,0.8%,-85.5%,2.31µM*,-6.4
Cn1cc(CCCC(=O)NCc2ccc(F)cc2)c2ccccc21,-9.8%,20.6µM*!,2.2%,0.7%,?,-9.0
Cc1cc(Cl)ccc1OCC(=O)N(Cc1sccc1C)C1CCS(=O)(=O)C1 (stereo not drawn),.,18.4µM*,.,-1.2%,23.1µM*,.
Cc1ccc(N/N=C/c2cccnc2)cc1,2.4%,-6.9%,-3.8%,-1.4%,-11.4%,-23.3
Oc1cccc(/C=N/NC(=S)NCCN2CCOCC2)c1O,-12.2%,5.8µM*,11.8%,-2.6%,7.31µM*,119.4
Cc1cc2c(cc1C)-n1nnnc1C(N1CCN(CC(=O)N3CCCC3)CC1)C(=O)N2 (stereo not drawn),.,-16.6%,.,.,-20.6%,0.0
SMILES,TGFb inhibitor,DT40 TDP1 no CPT,S-ASM inh,HepG2 tox,TDP1 cell CPT,IL-1B inflam inh
CC(C)NC(=O)N(C)C[C@H]1OCCCC[C@H](C)Oc2ccc(NS(=O)(=O)c3ccccc3)cc2C(=O)N([C@H](C)CO)C[C@H]1C,24.3%,3.5%,.,15.1%,-0.8%,7.4
CCOc1ccc(CNC(=O)C2CCN(S(=O)(=O)c3cn(C)cn3)CC2)cc1,16.5%,-2.3%,.,5.1%,-4.1%,.
Cc1ccccc1Cn1c2ccccc2c2cnn(CC(=O)NC3CCC(C)CC3)c(=O)c21 (stereo not drawn),-31.0%,18.4µM*,.,-42.9%,18.4µM*,.
COc1ccc(NC(=O)/C(Cl)=C(/Cl)S(=O)Cc2ccccc2)cn1 (stereo not drawn),3.98µM*,0.0184µM*,-1.6%,7.08µM*,0.0206µM*,-102.5*
CC1(C(=O)Nc2cccc(C#N)c2)CCN1C(=O)CCc1ccccc1 (stereo not drawn),11.6%,?,.,-1.9%,?,2.8
Cc1ccc(-c2nnc(Oc3ccc(NC(=O)c4ccccc4)cc3)c3ccccc23)cc1,-9.6%,?,-1.5%,5.6%,?,-11.4
O=C(NC(=S)Nc1ccc(CN2CCOCC2)cc1)c1cccc(F)c1,-6.5%,?,-2.6%,-15.3%,?,-11.1
COc1ccccc1OCC(=O)NCC(c1ccc(Cl)cc1)N1CCOCC1 (stereo not drawn),3.2%,?,.,-23.1%,?,.
COc1ccc(CCNC(=O)CCCn2c(SCC(N)=O)nc3cc4c(cc3c2=O)OCO4)cc1OC,-12.5%,-14.3%,.,-17.3%,3.5%,.
Cc1ccc(NC(NC(=O)c2cccs2)C(Cl)(Cl)Cl)cc1C (stereo not drawn),?,18.4µM*,-17.5%,-33.8%,?,?
CCCCN(C)C(=O)c1cn(C)c2ccc(S(=O)(=O)N3CCC(C)CC3)cc2c1=O,-3.9%,12.7%,-0.6%,4.9%,1.9%,-4.9
Cc1nn2c(COc3ccc(NC(=O)c4ccccc4Cl)cc3)nnc2c2ccccc12,-28.8%,23.1µM*,-13.7%,-22.4%,18.4µM*,?
Cc1ccc(SCc2nc(-c3ccc(C(=O)Nc4cc(C)ccc4C)cc3)oc2C)cc1,9.5%,8.2µM*,.,-0.7%,8.2µM*,.
CCOC(=O)Cn1c(=O)n(C2CCCCC2)c2nc(-c3ccc(Cl)cc3)nc(C(N)=O)c21,19.1%,.,.,-2.0%,.,.
